Sampled rows, rich in hits. Any-hit rate of the full collection: about 5.1%.
CRFBP-R2 block: antagonists of CRF-binding protein/CRF-R2 receptor complex. HEK293 CRF-R2/CRF-BP, CRF-induced calcium fluorescence. hit rate 0.59% among 350,000. AID 588475. inhibition, % at 11.8 µM;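 active = inhibition of the ligand-induced calcium signal above about 50% at the single tested concentration, limit read from the data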
NR3A LBD binder: NR3A (human) ligand-binding domain modulation; NR3A LBD differential scanning fluorimetry, Tm shift; 0% = protein alone, 100% = glycine-bound protein; Tm shift relative to glycine control, % at 25 µM; hit rate 2.5% among 340,000; AID 1259313;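 active = melting temperature shift of at least 10% of the positive control shift, at one fixed dose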
TMEM16A act: mouse TMEM16A channel activation, primary screen; HEK293 TMEM16A/YFP-H148Q/I152L, iodide quench fluorescence; hits give low values; AID 623877; Q8BHY3; B-score at 10 µM; hit rate 0.3% among 340,000;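 active = fluorescence-ratio B-score plate-corrected deviation score at least 3 library SD below zero, with starting fluorescence score within 5 deviations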;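 also: channel opened by trigger with iodide after compound preincubation; score built on the fluorescence ratio of max minus min over baseline; more negative score means more quench and so TMEM16A activation or potentiation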
Target sequence (Q8BHY3 whole entry, looked up): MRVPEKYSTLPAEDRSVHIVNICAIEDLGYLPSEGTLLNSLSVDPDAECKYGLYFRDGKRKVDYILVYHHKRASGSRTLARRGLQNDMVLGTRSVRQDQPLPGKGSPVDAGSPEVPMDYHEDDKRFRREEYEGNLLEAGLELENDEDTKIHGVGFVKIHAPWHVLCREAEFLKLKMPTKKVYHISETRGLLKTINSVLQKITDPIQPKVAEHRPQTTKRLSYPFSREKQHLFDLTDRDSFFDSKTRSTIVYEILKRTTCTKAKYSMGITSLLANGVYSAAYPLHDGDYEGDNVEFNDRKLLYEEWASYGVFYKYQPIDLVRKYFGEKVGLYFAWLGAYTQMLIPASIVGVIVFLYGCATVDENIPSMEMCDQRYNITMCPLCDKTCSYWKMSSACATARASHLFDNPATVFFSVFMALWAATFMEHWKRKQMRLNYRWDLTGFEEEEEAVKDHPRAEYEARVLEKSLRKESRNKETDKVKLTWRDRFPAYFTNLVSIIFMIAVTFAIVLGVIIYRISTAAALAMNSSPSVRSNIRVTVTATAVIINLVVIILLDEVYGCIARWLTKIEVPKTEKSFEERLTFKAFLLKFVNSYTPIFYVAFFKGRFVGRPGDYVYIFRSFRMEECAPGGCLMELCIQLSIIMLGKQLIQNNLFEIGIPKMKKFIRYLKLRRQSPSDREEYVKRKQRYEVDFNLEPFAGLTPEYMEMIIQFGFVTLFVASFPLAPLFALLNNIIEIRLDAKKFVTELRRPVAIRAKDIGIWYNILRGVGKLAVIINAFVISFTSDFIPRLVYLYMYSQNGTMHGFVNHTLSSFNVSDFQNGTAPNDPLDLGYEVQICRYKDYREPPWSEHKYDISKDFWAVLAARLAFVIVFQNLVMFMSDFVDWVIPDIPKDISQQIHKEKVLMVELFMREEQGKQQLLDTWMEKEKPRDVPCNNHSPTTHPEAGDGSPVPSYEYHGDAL
CRFBP-R2 agonist: agonists of human CRF-binding protein/CRF-R2 receptor complex | HEK293 CRF-R2/CRF-BP, calcium dye fluorescence (FLIPR); percent of saturating CRF peptide response | activation, % at 13.2 µM | hit rate 0.46% among 350,000 | AID 588473;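 active = activation of at least 50%, plus an integration ratio under a set limit after plate pattern correction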;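 also: plate controls were neutral control wells without compound for no effect and CRF at EC100 for full effect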
MPTP block: permeability transition pore inhibition; isolated mouse mitochondria, Ca2+ swelling absorbance, 30 min; inhibition, % at 10 µM; hit rate 1.4% among 360,000; AID 602449;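 active = inhibition of 50% or more, scaled per plate between neutral and stimulator controls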;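 also: 0% = DMSO wells given calcium and 100% = 1 mM EGTA wells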
TMEM16A inh: inhibitors of mouse TMEM16A calcium-activated chloride channel | Q8BHY3 | HEK293 TMEM16A/YFP iodide influx fluorescence, ionomycin | normalized B-score (activity score, 25-100; higher = stronger inhibition) at 10 µM | hit rate 1.2% among 310,000 | AID 588511;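 active = ratio plate-corrected score three or more library SD toward inhibition, starting fluorescence score within five deviations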;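 also: score derived from kinetic fluorescence span divided by baseline fluorescence per well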
TMEM16A reconf: re-confirmation of mouse TMEM16A chloride channel inhibitors; HEK293 TMEM16A/YFP-H148Q, iodide quench fluorescence; ionomycin added to raise cell calcium; hit rate 39% among 2,300; AID 652189; shares compounds with TMEM16A inh; inhibition, % at 10 µM;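 active = mean duplicate percent inhibition, scaled so buffer wells are 0 and the reference blocker 100, over three buffer SD above buffer mean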
HEK293 Ca mobil: alters calcium mobilization in TMEM16A HEK293 cells, counter-screen. shares compounds with TMEM16A inh. calcium response (% of ionomycin), % at 10 µM. hit rate 2% among 2,300. TMEM16A/YFP HEK293, Fluo4 calcium mobilization;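 active = duplicate-averaged calcium signal over 20% of the ionomycin maximum, relative to buffer baseline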;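 also: each well's signal is peak minus trough fluorescence divided by its pre-addition baseline; 0% = buffer wells and 100% = ionomycin wells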
YFP-HEK293 quench: parental YFP-HEK293 iodide quench counter-screen activity. shares compounds with TMEM16A inh. ionomycin. YFP ratio F(max-min)/F0 at 10 µM. 2,300 tested, under 10 active. AID 652233;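 active = yellow fluorescent protein signal ratio exceeding the buffer control mean by over 5 SD of those controls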;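 also: ratio is mean of duplicate wells from kinetic YFP trace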
ClC-1 rat inh: blocks the rat ClC-1 voltage-dependent chloride channel | shares compounds with TMEM16A inh | CHO ClC-1-YFP, iodide influx fluorescence quench; iodide control reads 0, buffer control 100 | ratio percent, % at 10 µM | 2,300 tested, under 10 active | AID 652236;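 active = duplicate-mean ratio percent above the mean of iodide-only control wells, which defines zero, plus 5 of their SD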;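 also: higher percent means stronger block of ClC-1 iodide influx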
* = called active by the depositor; i = inactive; . = not tested or not shown.

SMILES | CRFBP-R2 block | NR3A LBD binder | TMEM16A act | CRFBP-R2 agonist | MPTP block | TMEM16A inh | TMEM16A reconf | HEK293 Ca mobil | YFP-HEK293 quench | ClC-1 rat inh
CCOC(=O)C1CCN(C(=O)c2cccc(S(=O)(=O)NCc3ccccc3)c2)CC1 | -0.4 | -4.9 | i | -0.3 | -2.0 | . | . | . | . | .
CC1CC(C)CN(S(=O)(=O)c2ccc(C(=O)Nc3nnc(-c4cccs4)o3)cc2)C1 (configuration not stated) | -3.5 | 2.1 | i | 34.0 | -25.4 | i | . | . | . | .
CCCC(=O)OC1CC(C)N(C(=O)c2ccccc2)c2ccc(C)cc21 (configuration not stated) | 23.5 | 0.6 | i | 1.4 | -4.5 | i | . | . | . | .
COc1ccc(/C=C2\SC(=O)N(CC(=O)Nc3ccccc3O)C2=O)cc1OC | -5.8 | 4.9 | i | 0.0 | -0.1 | i | . | . | . | .
CC1=CC(C)(C)N(C(=O)c2ccc(F)cc2)c2cc3c(cc21)OCO3 | -52.5 | 0.4 | i | 15.2 | 1.5 | 100* | 58.0%* | i | -0.999 | -13.0
CCc1cc(C(=O)COc2ccc(F)cc2)c(O)cc1O | 26.3 | -0.9 | i | 3.6 | 2.3 | 100* | 20.5%* | i | -0.795 | -4.5
Cc1ccccc1OCC(=O)N1N=C(C(F)(F)F)CC1(O)C(C)(C)C (configuration not stated) | -28.0 | 0.8 | i | 12.7 | 16.6 | 25* | i | i | -1.06 | -4.0
COc1ccc2cc(CN(Cc3cccnc3)S(=O)(=O)c3ccccc3)c(=O)[nH]c2c1 | -17.6 | 0.3 | i | -2.2 | -1.7 | 100* | i | i | -0.864 | -5.5
CC(C)(C)C(=O)Nc1sc2c(c1C#N)CCC2 | 11.5 | -2.9 | i | -2.4 | 1.2 | i | . | . | . | .
CCCn1c(SC(C)C(=O)NCC2CCCO2)nc2cc(Cl)ccc2c1=O (configuration not stated) | -6.2 | -1.6 | i | 1.4 | -0.9 | i | . | . | . | .
COc1ccc(S(=O)(=O)N2CCCCCC2)cc1N(C)S(=O)(=O)c1ccc(C)cc1 | -4.9 | -3.7 | i | 0.6 | 4.4 | 100* | i | i | -1.18 | -5.5
COc1ccccc1OCC(=O)c1[nH]c(C)c(C(C)=O)c1C | -5.5 | -1.1 | i | -0.4 | 40.5 | 25* | i | i | -1.11 | -21.5
Cc1noc(C)c1COC(=O)c1cc(C)n(-c2ccccc2)c1C | 50.2* | -0.8 | i | -0.3 | 12.7 | 25* | 22.0%* | i | -0.992 | -11.5
COc1ccccc1-c1noc(CCC(=O)Nc2cccc(C(F)(F)F)c2)n1 | 3.0 | -1.9 | i | -1.2 | 27.1 | 100* | i | i | -1.29 | -2.5
COc1ccc(-c2csc(NC(=O)Cc3ccccc3F)n2)cc1OC | 17.1 | -8.3 | i | 1.1 | -2.4 | 100* | i | i | -0.839 | -0.5
O=C(CNC(=O)c1ccccc1F)Nc1ccc2c(c1)OCO2 | 7.1 | -1.0 | i | 0.1 | -0.4 | . | . | . | . | .
Cc1ccc(S(=O)(=O)N2CCC(=O)N([C@H](CO)Cc3ccccc3)CC2)cc1 | . | . | . | . | -0.5 | . | . | . | . | .
Cc1ccc(NC(NC(=O)c2cccs2)C(Cl)(Cl)Cl)cc1C (configuration not stated) | -10.7 | 11.6* | i | 0.5 | 1.2 | 100* | 28.5%* | i | -1.21 | -9.5
CCOc1ccc(Nc2nc(NCCN3CCOCC3)nc(OC)n2)cc1 | -2.4 | -0.3 | i | -0.2 | -0.2 | 100* | i | i | -0.942 | -9.5
Cc1occc1C(=O)N/N=C/C=C/c1ccc(N(C)C)cc1 | -8.1 | -0.6 | i | 5.2 | 0.5 | i | i | i | -1.13 | -7.5
O=C(c1ccc(COc2ccccc2Cl)o1)N1N=C(C(F)F)CC1(O)C(F)F (configuration not stated) | 7.6 | 1.3 | i | 1.4 | 30.0 | i | . | . | . | .
O=C(O)CCCC(=O)Nc1cccc(-c2nc3ccccc3[nH]2)c1 | -0.9 | 0.2 | i | -1.3 | -0.9 | i | . | . | . | .
CC1Sc2ccc(S(=O)(=O)N3CCC(C(=O)NCc4ccc(Cl)cc4)CC3)cc2NC1=O (configuration not stated) | 2.5 | -8.4 | i | 2.8 | 0.0 | i | . | . | . | .
COc1ccc(CC(=O)Oc2ccc(C(C)C)cc2)cc1S(=O)(=O)N1CCOCC1 | 2.7 | -1.7 | i | 0.6 | 0.3 | i | . | . | . | .
O=C(c1ccco1)N1CCN(C(=O)C2CCN(S(=O)(=O)c3cccc4nsnc34)CC2)CC1 | -4.7 | 2.4 | i | -1.4 | 0.1 | 100* | i | i | -1.06 | -11.5
SMILES | CRFBP-R2 block | NR3A LBD binder | TMEM16A act | CRFBP-R2 agonist | MPTP block | TMEM16A inh | TMEM16A reconf | HEK293 Ca mobil | YFP-HEK293 quench | ClC-1 rat inh
NS(=O)(=O)c1cc2c(cc1Cl)NC(Cc1ccccc1)NS2(=O)=O (configuration not stated) | -17.4 | -0.5 | i | -1.0 | -0.1 | i | i | i | -0.915 | -10.5
Cc1cc(O)ccc1C1(c2ccc(O)cc2C)OC(=O)c2ccccc21 | -30.6 | -6.0 | i | 0.7 | -4.9 | 25* | 43.0%* | i | -0.944 | -4.0
Cc1cc(NC(=O)C(C)SCC(=O)OC(C)C(=O)Nc2ccc(F)cc2Cl)no1 (configuration not stated) | -7.6 | 1.5 | i | 0.0 | -0.1 | i | . | . | . | .
Cc1noc(C)c1-c1ccc(C(=O)NC2CCCCC2)c2occc12 | . | . | . | . | 1.5 | . | . | . | . | .
O=C(Nc1ccccc1)c1nc[nH]c1C(=O)NCCCNC(=O)c1[nH]cnc1C(=O)Nc1ccccc1 | -3.1 | 9.3 | i | 0.6 | -0.7 | . | . | . | . | .
O=c1c2ccccc2c(C=Nc2cccc(O)c2)c(O)n1-c1ccc2c(c1)OCO2 | 2.4 | 4.7 | i | -0.5 | -1.6 | 25* | i | i | -1.33 | 3.0
Cc1ccc(NC(=O)CCNC(=O)c2ccccc2Cl)cc1S(=O)(=O)N1CCCCCC1 | 0.7 | -1.6 | i | -1.9 | -1.2 | . | . | . | . | .
CCOC(=O)c1cnn(CCOC(=O)c2ccccc2)c1NC(=O)c1ccccc1 | 0.7 | -9.7 | i | -0.9 | -0.1 | i | . | . | . | .
Cc1ccc(S(=O)(=O)N2CCC(=O)N([C@H](COCc3ccc(C(F)(F)F)cc3)Cc3ccccc3)CC2)cc1 | . | . | . | . | -1.6 | . | . | . | . | .

Source: PubChem BioAssay
